Target: Tumor necrosis factor receptor superfamily member 10B (Homo sapiens) (UniProt O14763)
Experiment: caspase-8 TRAIL sensitization, hit retest, confirmation, cell-based, NB7+caspase-8, with/without TRAIL, luminescence panel (AID 651596)
Conditions: NB7 neuroblastoma + caspase-8, TRAIL sensitization, luminescence viability, with TRAIL, mean of runs, at 10 µM, stronger effect = higher value; in the data active means activity above about 50%; inactive means the rest

Chain of Tumor necrosis factor receptor superfamily member 10B (Homo sapiens) (O14763 whole entry, looked up): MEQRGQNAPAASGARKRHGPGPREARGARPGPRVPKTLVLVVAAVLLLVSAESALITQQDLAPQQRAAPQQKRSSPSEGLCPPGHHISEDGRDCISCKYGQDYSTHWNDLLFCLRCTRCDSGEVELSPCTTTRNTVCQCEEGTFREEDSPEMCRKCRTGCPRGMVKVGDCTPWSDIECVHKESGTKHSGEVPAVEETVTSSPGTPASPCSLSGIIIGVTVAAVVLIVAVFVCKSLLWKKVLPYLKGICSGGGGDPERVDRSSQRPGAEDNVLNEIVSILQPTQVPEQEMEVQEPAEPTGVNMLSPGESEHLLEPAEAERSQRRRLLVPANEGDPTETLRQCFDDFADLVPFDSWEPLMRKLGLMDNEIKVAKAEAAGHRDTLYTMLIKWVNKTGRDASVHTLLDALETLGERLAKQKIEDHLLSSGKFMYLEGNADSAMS

Compound | activity
C=C(C)CSc1nnc2n(Cc3ccccc3)c(=O)c3c4c(sc3n12)CCC4 | 90.4%
N/C(=N\OC(=O)c1ccc([N+](=O)[O-])cc1Cl)c1ccccn1 | 90.2%
Cc1cccc(-n2ncc3c(NC4CCCCC4)ncnc32)c1 | 66.7%
CCCCCCCCOC(=O)c1cc([N+](=O)[O-])c(Sc2ncnc3nc[nH]c23)c([N+](=O)[O-])c1 | 64.1%
Cc1cc(C)n2nc(C(=O)Nc3ccc4c(c3)OCCO4)nc2n1 | 45%
COc1cc(/C=N/Nc2nn3cnnc3c3ccccc23)cc(OC)c1OC | 73.9%
COc1cccc(N=c2oc3ccc(OC)cc3cc2-c2nc3ccccc3[nH]2)c1 | 12.8%
Cc1csc(NC(=O)c2ccc(OCC3CCCO3)cc2)n1 (stereo not given) | 54.9%
Clc1ccc(OCc2nn3c(C4CCCCC4)nnc3s2)cc1 | 49.8%
O=C(CCl)Nc1ccccc1Sc1ccccc1 | 83.2%
COc1ccccc1-c1cc2nc(-c3ccccc3)cc(N3CCN(C(=O)c4ccoc4)CC3)n2n1 | 78.4%
CC(C)NC(=O)c1ccc2c3n(nc2c1)-c1ccccc1CO3 | 95.8%
Cc1ccc(C(=O)OCn2ncc(Cl)c(Cl)c2=O)cc1 | 100%
CCOC(=O)c1sc(N(Cc2ccccc2)C(=O)CCl)nc1C | 99.1%
Cc1ccc2sc(NC(=O)CSc3nc(C)cc(C)c3C#N)nc2c1 | 71.5%
COc1ccc2[nH]c3c(NCCC4=CCCCC4)ncnc3c2c1 | 35.8%
COc1cc2c(cc1NC(=O)c1cccc([N+](=O)[O-])c1)oc1ccccc12 | -1.55%
Nc1nc(N)c2cc(S(=O)(=O)c3cccc(C(F)(F)F)c3)ccc2n1 | 60.4%
CN(C)c1ccc(C(=O)Nc2nc3c(s2)CCCC3)cc1 | 51.9%
CCCCCC(=O)N1C[C@H](n2cc(COC(=O)c3ccccc3)nn2)[C@@H](O)C[C@@H]1c1ccc(Cl)cc1 | 72.6%

Compound | activity
CC(=O)c1ccc(NC(=O)Nc2ccccc2)cc1 | 65.2%
NC(=S)NN=C1c2cc(OCCN3CCOCC3)ccc2-c2ccc(OCCN3CCOCC3)cc21 | 99%
O=C(NC(=S)N1CCN(c2ccc(C(F)(F)F)cc2[N+](=O)[O-])CC1)c1cccs1 | 60.9%
Cc1c(C)c2ccc(OCC(=O)Nc3nccs3)cc2oc1=O | 58.4%
CCCCNC(=O)c1cn(C)c2ccc(S(=O)(=O)N3CC(C)CC(C)C3)cc2c1=O (stereo not given) | 42.1%
O=C(Nc1nc2ccccc2[nH]1)C12CC3CC(CC(C3)C1)C2 | 66.2%
Cc1cc(C)cc(NC(=O)/C(C#N)=C/c2cn(CC(=O)NCc3ccco3)c3ccccc23)c1 | 62.1%
COc1ccccc1C/C(N)=N/OC(=O)c1cccc([N+](=O)[O-])c1 | 89.8%
O=C(NCCN1CCOCC1)NC1(C(F)(F)F)Oc2ccc(Cl)cc2O1 (stereo not given) | 32.6%
CCCCC1CCC(C(=O)N(CCCC)c2c(N)n(CCCC)c(=O)[nH]c2=O)CC1 (stereo not given) | 81.5%
Nc1nc(N)c2cc(Sc3ccc4ccccc4c3)ccc2n1 | 61%
O=C(Nc1ccc2c(c1)OCCO2)c1ccc(Br)s1 | 74.3%
Nc1ncnc2c(C3OC(CO)C(O)C3O)c[nH]c12 (stereo not given) | 95.2%
CCc1ccc(OCc2nc(-c3ccccn3)no2)c(Br)c1 | 50%
COc1ccc(C(C(=O)NC2CCCCC2)N(C(=O)CCl)c2ccc(C)cc2)cc1 (stereo not given) | 99.5%
Nc1nc(Nc2ccccc2)nc2ccccc12 | 69.2%
C/C(=N\NC(=O)c1nn(C)c(C)c1Br)c1cccc(NC(=O)c2ccc(F)cc2)c1 | 46%
Cc1cccc(N2CCN(C(=S)Nc3ccc4nc(N5CCN(C)CC5)cc(C)c4c3)CC2C)c1 (stereo not given) | 75.8%
CCc1ccc(/C=N/Nc2ncnc3nc[nH]c23)cc1 | 47.1%
COc1ccc(/C(N)=N/OC(=O)c2c(-c3ccccc3Cl)noc2C)cc1OC | 99.1%

Source: PubChem BioAssay
